Sampled rows, rich in hits. Any-hit rate of the full collection: about 10%.
G9a block: G9a (human) methyltransferase inhibition. G9a H3K9 monomethylation, AlphaScreen, 2 h. Potency, µM (series often up to 102 µM), for the others: top-dose activity, negative = inhibition, usual class: inhibitors. 350,000 tested, 8.8% active. AID 504332; note: potency is the fitted concentration of half-maximal effect; % is set by controls: 0 for no effect and ±100 for the full control effect; nearly all actives have a fitted effect of over 75% in size
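G9a (20 nM) preincubated 15 min RT with compounds, then 500 nM biotinylated H3K9 peptide and 20 uM SAM added; 2 h RT reaction. Monomethyl-H3K9 product detected by AlphaScreen with anti-H3K9me1 antibody, streptavidin donor and anti-rabbit IgG acceptor beads.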
BAZ2B inh: blocks human BAZ2B | Q9UIF8 | AlphaScreen BAZ2B-H3K14Ac peptide displacement | Potency, µM (highest dose often 114 µM), inactives show at the highest dose activity change, negative = inhibition, most hits filed as inhibitors | 360,000 tested, 4.4% active; note: potency is the fitted concentration of half-maximal effect; % is set by controls: 0 for no effect and ±100 for the full control effect; nearly all actives have a fitted effect of over 60% in size
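Compounds, titrated to a top concentration of 110 uM, were incubated 30 min at room temperature with preformed BAZ2B/acetyl-K14 H3 peptide complex (50 nM each). Proximity signal was measured by AlphaScreen after 20 min with beads.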
JMJD2A Tudor: JMJD2A Tudor domain (human) inhibition. O75164. AlphaScreen JMJD2A-Tudor / H3K4me3 peptide binding. 390,000 tested, 4.4% active. AID 504339. Potency, µM (series often up to 114 µM), without a hit: at the top dose activity change, negative = inhibition, actives largely listed as inhibitors; note: potency is the fitted concentration of half-maximal effect; % is set by controls: 0 for no effect and ±100 for the full control effect; nearly all actives have a fitted effect of over 50% in size
Six1-Eya2 blk: Six1/Eya2 interaction inhibition | activity change, % (concentration not given with the values) | Q15475+O00167 | 360,000 tested, 0.56% active | AlphaScreen GST-Six1/His-Eya2 binding, biochemical; active compounds read low; in the data active = activity change below about -65%; inconclusive = mostly about -30% to -63%; note: % is set by controls: 0 for no effect and ±100 for the full control effect
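Six1/Eya2 binding was read as AlphaScreen signal after compounds were pinned into GST-Six1 plus His-tagged Eya2 (5X stock 250/500 nM) in pH 8.0 Tris/NaCl/TCEP buffer, beads added, then incubated 1 h, 37 C, dark.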
CtBP-E1A blk: inhibitors of CtBP/E1A interaction. AlphaScreen GST-E1A/His-CtBP binding, 1536-well; active compounds read low. activity change, % (test concentration not listed). 340,000 tested, 0.49% active. AID 651724; in the data active = activity change below about -65%; inconclusive = mostly about -30% to -63%; note: % is set by controls: 0 for no effect and ±100 for the full control effect
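Homogeneous bead-based format: GST-tagged E1A captured on glutathione donor beads, His-tagged CtBP on nickel acceptor beads; compounds precede bead addition by 2 h at 37 °C.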
HP1b chromo inh: inhibitors of HP1-beta chromodomain binding to methylated histone tails; 390,000 tested, 0.56% active; Potency, µM (top dose mostly 114 µM), inactives show top-dose activity change, negative = inhibition, hits mostly inhibitors; AlphaScreen HP1-beta / biotin-H3K9me3 peptide binding; P83916; note: potency is the fitted concentration of half-maximal effect; nearly all actives have a fitted effect of over 70% in size
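AlphaScreen: HP1-beta (50 nM) preformed 30 min with biotin-H3(1-18)K9me3 peptide (50 nM) in PBS pH 7.4, 0.01% Tween-20. Compound added for 30 min at RT, then streptavidin donor/nickel chelate acceptor beads (10 ug/mL) for 30 min.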
* = called active by the depositor; ? = inconclusive; . = no result given; [ ] = another dose, or the depositor's remark. Unless noted, calls come from the whole dose curve; as a rule, active = well fitted inhibition curve with a large enough effect; inconclusive = small, poorly fitted or top-dose-only effect; inactive = no such curve, though single readings can be large or run the other way.

SMILES	G9a block	BAZ2B inh	JMJD2A Tudor	Six1-Eya2 blk	CtBP-E1A blk	HP1b chromo inh
Cn1c(SCc2nc3ccccc3s2)nnc1-c1cccs1	45µM*	4%	-33%	0	-1	3%
COc1ccc(C(=O)/C=C/c2ccc(OC)c(CN3CCOCC3)c2)cc1	?	?	?	-21	?	-36%
Cn1nc(C(=O)Nc2cccc(S(=O)(=O)N3CCCCC3)c2)c2ccccc2c1=O	40µM*	-23%	-17%	-23	-19	11%
OCCN(Cc1cccnc1)Cc1ccccn1	.	.	50µM*	-89*	3	43%
Cn1c(N)c(C(=O)NCc2ccccc2)sc1=S	?	?	89µM*	-6	-2	?
COc1ccc2[nH]cc(CCNC(=O)Nc3ccccc3)c2c1	-26%	-38%	?	0	-17	-25%
COc1cc(NC(=O)c2cccs2)c(OC)cc1NC(=O)CCC(=O)Nc1ccc2ncccc2c1	?	-12%	-8%[11.4 µM]	-69*	.	2%
COc1ccc(F)cc1S(=O)(=O)n1nnc2ccccc21	4%	-2%	-6%	-68*	?	32%
COC(=O)c1cccc(CN2C(=O)SC(Nc3ccccc3)C2=O)c1 (centres undefined)	79µM*	-9%	1%	8	1	34%
COc1ccc(C2C=C(c3ccc(F)cc3)Nc3nc(-c4ccc(Cl)cc4)nn32)cc1 (centres undefined)	-13%[59 µM]	-1%	-34%	.	.	68%
CC1=C(C(=O)OCc2ccccc2)C(c2ccccc2-c2ccccc2)NC(=O)N1CCCCCC(=O)O (centres undefined)	50µM*	50µM*	?	-6	-2	5%
CC1CCc2nc3ccc(S(=O)(=O)N4CCC(C(=O)NC(C)c5ccccc5)CC4)cc3c(C(=O)O)c2C1 (centres undefined)	50µM*	?	-28%	-22	-6	13%
Cc1cc(C)n2nc(CC(=O)NNC(=O)c3ccccc3Cl)nc2n1	7.1µM*	14%	5%	1	-8	55%
CCC1Oc2ccc(C)cc2N(CC(=O)N2CCN(c3ccc(F)cc3)CC2)C1=O (centres undefined)	45µM*	-23%	?	0	-2	13%
O=C1ON=C(c2ccccc2)/C1=C\c1ccco1	32µM*	?	-9%	-15	8	55%
O=C(Oc1ccccc1C(=O)Nc1ccccc1)c1ccc(Br)c([N+](=O)[O-])c1	-17%[59 µM]	-34%	-36%	-8	6	8%
O=C(NNC1=NS(=O)(=O)c2ccccc21)c1ccc(Cl)cc1	-46%	-6%	-11%	1	.	32%
O=C(c1ccoc1)N1CCN(c2cc(-c3cccc(F)c3)nc3cc(-c4cccc(Cl)c4)nn23)CC1	.	.	.	9	-6	.
CCN1CCN(CC(=O)Nc2cccc(C)c2)C(=O)C1=O	.	.	-6%	1	2	41%
CC(C)C(CCNC(=O)CC(Cc1ccccc1)c1ccco1)c1ccco1 (centres undefined)	-26%[0.501 µM]	50µM*	?	-2	-1	0%
N#Cc1ccc(C(=O)NC2CCCc3ccccc32)cc1 (centres undefined)	50µM*	4%	7%	3	0	48%
CCN(CC)S(=O)(=O)c1ccc(NCc2ccccn2)nc1	28µM*	?	71µM*	3	-4	13%
COc1ccc(SCC(=O)c2cc(C)c(OC(=S)N(C)C)c(C)c2)cc1	40µM*	5%	12%	-1	-1	72%
CCOc1ccc(N2C(=O)CC(Sc3n[nH]c(-c4ccccc4)n3)C2=O)cc1 (centres undefined)	-16%[0.501 µM]	-11%	4.5µM*	-1	.	?
S=C(Nc1cc(Cl)ccc1Oc1ccccc1)N1CCN(c2ccccn2)CC1	7%	-31%	-18%	-8	-10	37%
SMILES	G9a block	BAZ2B inh	JMJD2A Tudor	Six1-Eya2 blk	CtBP-E1A blk	HP1b chromo inh
Cc1nc2ccccc2n1C(c1cccnc1)c1nc2ccccc2[nH]1 (centres undefined)	.	.	.	-2	-4	.
COc1ccc(/C=C2\CCC(C3CCCC3)C2=O)c(OC)c1OC (centres undefined)	-4%[2.33 µM]	0%	7%	3	-25	31%
COc1ccc(S(=O)(=O)N(CC(=O)NCCc2ccccc2)c2ccc(Cl)cc2)cc1	16µM*	-3%	-21%	.	.	-8%
CNc1sc(C(=O)c2ccc(F)cc2)c(N)c1-c1nc2ccccc2s1	8.9µM*	50µM*	?	-29	?	-29%
CCN1C(C(=O)c2ccccc2)=C(OC(=O)c2ccc(Cl)cc2)c2ccccc2S1(=O)=O	-48%[59 µM]	-35%	-26%	.	.	18%
O=C1NC(=S)S/C1=C\c1cc(Cl)cc(Cl)c1O	.	.	40µM*	?	?	45µM*
Cc1ccc(C)c(CN2C(=O)c3ccccc3S(=O)c3ccc(C(=O)N4CCN(c5cccc(Cl)c5)CC4)cc32)c1 (centres undefined)	-5%[59 µM]	?	-22%	.	.	26%
CC1(C)NC(=O)N(CCOc2cccc(Cl)c2Cl)C1=O	8%[59 µM]	7%	-2%	24	44	64%
O=C(CCCn1cnc2ccccc2c1=O)Nc1ccccc1F	35µM*	3%	-9%	-1	5	18%
COc1cccc(CNC(=O)CN2c3cccc4cccc(c34)S2(=O)=O)c1	?	50µM*	?	-5	1	3%
Cc1ccccc1-n1ncc2c([N+](=O)[O-])cc([N+](=O)[O-])cc21	?	32µM*	56µM*	?	?	40µM*
S=C(Nc1ccc(Oc2ccccc2)cc1)NC1CCCCC1	-4%[59 µM]	-7%	-16%	-8	-6	16%
O=C(CCC(=O)NCc1ccccc1)NCc1ccccc1	?	-27%	4%	0	.	18%
CCN(CC(=O)Nc1ccc(NC(C)=O)cc1)C(=O)c1sc2nc3n(c(=O)c2c1C)CCC3	4%[12.7 µM]	8%	-13%	-2	-6	34%
CC(=O)c1ccc(N2C(=O)[C@@H]3[C@H](C2=O)[C@H]2c4ccccc4C=NN2[C@@H]3C(C)=O)cc1	.	14%	-15%	3	6	31%
CC(OC(=O)Cc1n[nH]c(=O)c2ccccc12)C(=O)Nc1cccc([N+](=O)[O-])c1 (centres undefined)	6%	-3%	-4%	8	-16	25%
COC(=O)c1ccc(NC(=O)CN2CCN(S(=O)(=O)c3cc(Cl)ccc3OC)CC2)cc1	35µM*	3%	-9%	-12	-5	22%
